Results on 27 compounds are retold here after the supplement of paper PMC7366291.

The structures appear in SMILES notation. Where a name gives a salt, the structure may show the parent alone. ± gives the standard deviation or the standard deviation of the averaged measurements.

What all share (conditions): 25 µM; exposure: 24-48 hpf
The subject of assay [1] is Danio rerio Tg(wt1b:EGFP) embryo, pronephros. The assay can be described thus: glomerular separation, fold change vs DMSO control; higher = glomeruli further apart (abnormal). The essentials:
(§1)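 Every feature is expressed as a fold change relative to the averaged DMSO-treated embryos of the same day. The exposure ran from 24 to 48 hpf at 28.5°C, with dechorionated Tg(wt1b:EGFP) zebrafish embryos in HEPES-buffered E3 containing 0.003% PTU, 0.5% DMSO and 25 μM compound. Dorsal pronephros images taken in agarose-filled 96-well plates were reduced to maximum projections, on which 16 reference points were set by hand in Fiji for a macro to compute distances and angles. Values more than 2 SD from the feature mean were not used.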

For assay [2] the test system is unchanged. Nature of the assay: glomerular width (mean of left and right), fold change vs DMSO control; higher = wider glomerulus. The method in brief: as §1
The test system is the same in assay [3]. The assay can be described thus: fraction of imaged embryos annotated as normal kidney; higher = less nephrotoxic; extreme values may be limits of the assay. The method in brief: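 The value given is the share of embryos in each treatment scored as having a normal kidney. To obtain it, dechorionated Tg(wt1b:EGFP) zebrafish embryos were treated from 24 to 48 hpf at 28.5°C with 25 μM compound in 0.5% DMSO, in 5 mM HEPES-buffered E3 with 0.003% PTU. Pronephroi were imaged by widefield fluorescence (470 nm, 10 z-slices), and every embryo was annotated by hand from maximum projections.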

Assay [4] shares this test system. The assay can be described thus: pronephric angle neck segment to proximal convoluted tubule (mean of left and right), fold change vs DMSO control; higher = larger pronephric angle. The essentials: as §1

For the compound `NC(=O)CN1CCCC1=O` [Piracetam], in assay [1], the glomerular separation came out at 0.815 ± 0.17. Further, in assay [2], the glomerular width amounted to 1.08 ± 0.032. The “fraction of imaged embryos annotated as normal kidney” value (shortened to “fraction of imaged embryos annotated”) in assay [3] was found to be 0.917. The “pronephric angle neck segment” value in assay [4] amounted to 0.914 ± 0.051.

On to `C=CCC1(CC(C)C)C(=O)NC(=O)NC1=O` [Butalbital], for which the glomerular separation in assay [1] was 0.97 ± 0.31. This compound returned a glomerular width in assay [2] of 1.1 ± 0.086. In addition, in assay [3], the “fraction of imaged embryos annotated” value came out at 0.75. Moreover, in assay [4], the “pronephric angle neck segment” value was 1.01 ± 0.11.

For the compound `CC(NC(C)(C)C)C(=O)c1cccc(Cl)c1` (stereo not drawn) [Bupropion hydrochloride], the glomerular separation in assay [1] was 0.797 ± 0.2. The compound further returned a glomerular width in assay [2] of 1.026 ± 0.0015. The “fraction of imaged embryos annotated” value in assay [3] is 1. In assay [4], the “pronephric angle neck segment” value stood at 1.03 ± 0.011.

In assay [1], `C[C@]12CCC(=O)C=C1C=C[C@@H]1[C@@H]2CC[C@@]2(C)[C@H]1CC[C@@]2(O)CCC(=O)O` [Canrenoic acid potassium salt] had a glomerular separation of 1.07 ± 0.36. This compound had a glomerular width in assay [2] of 1.03 ± 0.033. Also, the “fraction of imaged embryos annotated” value in assay [3] is 0.455. Moreover, in assay [4], the “pronephric angle neck segment” value stood at 0.97 ± 0.046.

In assay [1], `CC(C)C[C@H]1C(=O)N2CCC[C@H]2[C@]2(O)O[C@](NC(=O)[C@@H]3C=C4c5cccc6[nH]c(Br)c(c56)C[C@H]4N(C)C3)(C(C)C)C(=O)N12` [Bromocryptine mesylate] showed a glomerular separation of 1.01 ± 0.34. In assay [2], this compound displayed a glomerular width of 1.12 ± 0.012. Moreover, in assay [3], the “fraction of imaged embryos annotated” value is 0.833. Moreover, in assay [4], the “pronephric angle neck segment” value came out at 0.985 ± 0.022.

The compound `CN(C)C(=O)Oc1ccc[n+](C)c1` [Pyridostigmine iodide] gave a glomerular separation in assay [1] of 1.26 ± 0.35. The compound further displayed a glomerular width in assay [2] of 0.982 ± 0.096. In addition, the “fraction of imaged embryos annotated” value in assay [3] was 0.917. Also, the “pronephric angle neck segment” value in assay [4] came to 1.03 ± 0.013.

In assay [1], `COc1ccc(CCN2CCC(Nc3nc4ccccc4n3Cc3ccc(F)cc3)CC2)cc1` [Astemizole] had a glomerular separation of 2.83 ± 2.3. The same compound returned a glomerular width in assay [2] of 0.777 ± 0.12. Moreover, the “fraction of imaged embryos annotated” value in assay [3] was determined as 0.333. In assay [4], the “pronephric angle neck segment” value was found to be 1.01 ± 0.022.

The compound `COc1ccc(CCN)cc1OC` [Homoveratrylamine] returned a glomerular separation in assay [1] of 1.13 ± 0.38. Besides, the glomerular width in assay [2] was found to be 0.994 ± 0.012. For the same compound, the “fraction of imaged embryos annotated” value in assay [3] was 0.75. Besides, the “pronephric angle neck segment” value in assay [4] amounted to 0.972 ± 0.021.

Consider `C[C@]12COC(=O)C[C@@H]1CC[C@@H]1[C@@H]2CC[C@@]2(C)[C@H]1CC[C@]2(C)O` [Oxandrolone], for which, in assay [1], the glomerular separation came out at 0.832 ± 0.35. Moreover, in assay [2], the glomerular width was determined as 1.1 ± 0.05. For the same compound, the “fraction of imaged embryos annotated” value in assay [3] came out at 0.917. Also, the “pronephric angle neck segment” value in assay [4] turned out to be 1.01 ± 0.036.

In assay [1], `CC(C)c1cccc(C(C)C)c1O` [Propofol] yielded a glomerular separation of 0.693 ± 0.2. Besides, the glomerular width in assay [2] was found to be 1.02 ± 0.021. In addition, the “fraction of imaged embryos annotated” value in assay [3] turned out to be 0.75. The “pronephric angle neck segment” value in assay [4] was 1.02 ± 0.14.

For `C[C@]12CC[C@H](O)C[C@H]1CC[C@@H]1[C@@H]2C[C@@H](O)[C@]2(C)[C@@H](C3=CC(=O)OC3)CC[C@]12O` [Digoxigenin], in assay [1], the glomerular separation came to 0.711 ± 0.21. The glomerular width in assay [2] amounted to 0.994 ± 0.017. In addition, the “fraction of imaged embryos annotated” value in assay [3] was 0.917. In assay [4], the “pronephric angle neck segment” value was 0.9639 ± 0.0077.

In the case of `C[N+]1(C)[C@@H]2CC[C@H]1C[C@@H](OC(=O)C(CO)c1ccccc1)C2` (stereo partly drawn) [Methylatropine nitrate], the glomerular separation in assay [1] came out at 1.01 ± 0.39. The compound also yielded a glomerular width in assay [2] of 0.936 ± 0.028. Besides, the “fraction of imaged embryos annotated” value in assay [3] is 0.917. Further, the “pronephric angle neck segment” value in assay [4] worked out at 1.06 ± 0.017.

For the compound `Clc1ccc(C(OCCN2CCCCC2)c2ccccc2)cc1` (stereo not drawn) [Cloperastine hydrochloride], the glomerular separation in assay [1] was 0.819 ± 0.35. Moreover, the glomerular width in assay [2] worked out at 1.04 ± 0.069. Besides, in assay [3], the “fraction of imaged embryos annotated” value is 0.917. In addition, in assay [4], the “pronephric angle neck segment” value was 0.994 ± 0.0094.

`CN1CCC2(C)c3cc(O)ccc3N(C)C12` (single isomer, unassigned; (-)) [(-)-Eseroline fumarate salt] gave a glomerular separation in assay [1] of 0.883 ± 0.34. In assay [2], this compound came in with a glomerular width of 1.01 ± 0.025. The “fraction of imaged embryos annotated” value in assay [3] is 0.917. Besides, the “pronephric angle neck segment” value in assay [4] stood at 1.02 ± 0.043.

As for `CC[C@@H](C(N)=O)N1CCCC1=O` [Levetiracetam], the glomerular separation in assay [1] stood at 0.937 ± 0.41. The glomerular width in assay [2] turned out to be 1.04 ± 0.041. Besides, the “fraction of imaged embryos annotated” value in assay [3] was found to be 0.917. For the same compound, the “pronephric angle neck segment” value in assay [4] is 1.011 ± 0.0044.

In assay [1], `C=C1C[C@@H]2[C@H](CC[C@]3(C)C(=O)CC[C@@H]23)[C@@]2(C)C=CC(=O)C=C12` [Exemestane] yielded a glomerular separation of 0.893 ± 0.38. The glomerular width in assay [2] worked out at 0.932 ± 0.065. Besides, in assay [3], the “fraction of imaged embryos annotated” value is 0.727. The “pronephric angle neck segment” value in assay [4] was 1.25 ± 0.036.

Regarding `CCC1(c2ccc(N)cc2)CCC(=O)NC1=O` (stereo not drawn) [Glutethimide, para-amino], in assay [1], the glomerular separation worked out at 1.05 ± 0.27. For the same compound, in assay [2], the glomerular width worked out at 1.04 ± 0.036. Also, the “fraction of imaged embryos annotated” value in assay [3] is 0.667. Further, the “pronephric angle neck segment” value in assay [4] worked out at 1.05 ± 0.021.

`CCNCC(O)c1cccc(O)c1` (stereo not drawn) [Etilefrine hydrochloride] had a glomerular separation in assay [1] of 0.79 ± 0.23. The glomerular width in assay [2] was found to be 0.9277 ± 0.0022. In assay [3], the “fraction of imaged embryos annotated” value stood at 0.833. In addition, the “pronephric angle neck segment” value in assay [4] was 0.951 ± 0.051.

As for `COc1ccc(CN2CCNCC2)c(OC)c1OC` [Trimetazidine dihydrochloride], the glomerular separation in assay [1] worked out at 0.91 ± 0.3. Besides, the glomerular width in assay [2] came to 0.96 ± 0.014. The “fraction of imaged embryos annotated” value in assay [3] came to 0.917. Further, the “pronephric angle neck segment” value in assay [4] was 0.982 ± 0.044.

As to `CC(=O)O[C@H]1CC[C@@]2(C)C(=CC[C@@H]3[C@@H]2CC[C@]2(C)C(=O)CC[C@@H]32)C1` [Dehydroisoandosterone 3-acetate], the glomerular separation in assay [1] worked out at 1.13 ± 0.35. Further, in assay [2], the glomerular width worked out at 0.896 ± 0.056. In addition, the “fraction of imaged embryos annotated” value in assay [3] turned out to be 0.917. Further, in assay [4], the “pronephric angle neck segment” value was determined as 1.02 ± 0.043.

In turn, `CCC(COC(=O)c1cc(OC)c(OC)c(OC)c1)(c1ccccc1)N(C)C` (stereo not drawn) [Trimebutine] registered a glomerular separation in assay [1] of 0.875 ± 0.36. For the same compound, the glomerular width in assay [2] was found to be 0.9518 ± 0.0092. Further, the “fraction of imaged embryos annotated” value in assay [3] came to 0.917. In assay [4], the “pronephric angle neck segment” value came out at 1.01 ± 0.012.

Take `C[N+](C)(C)CCCCCCCCCC[N+](C)(C)C` [Decamethonium bromide]: the glomerular separation in assay [1] stood at 1.04 ± 0.55. In addition, the glomerular width in assay [2] was determined as 1.01 ± 0.041. Further, the “fraction of imaged embryos annotated” value in assay [3] amounted to 0.727. Further, the “pronephric angle neck segment” value in assay [4] is 1.02 ± 0.021.

For the compound `NCC(CC(=O)O)c1ccc(Cl)cc1` (racemic) [Baclofen (R,S)], the glomerular separation in assay [1] turned out to be 0.757 ± 0.3. This compound also yielded a glomerular width in assay [2] of 0.933 ± 0.0029. Also, in assay [3], the “fraction of imaged embryos annotated” value was 0.833. In assay [4], the “pronephric angle neck segment” value was determined as 0.829 ± 0.056.

`CC(N)C(O)c1ccccc1` (stereo not drawn) [Phenylpropanolamine hydrochloride]: in assay [1], the glomerular separation worked out at 0.921 ± 0.29. The compound further showed a glomerular width in assay [2] of 0.982 ± 0.054. The “fraction of imaged embryos annotated” value in assay [3] was determined as 0.917. For the same compound, in assay [4], the “pronephric angle neck segment” value worked out at 1.07 ± 0.027.

Consider `CC(C)C[C@H](CN)CC(=O)O` [Pregabalin], for which, in assay [1], the glomerular separation is 1.1 ± 0.25. The same compound yielded a glomerular width in assay [2] of 0.9518 ± 0.0028. Further, the “fraction of imaged embryos annotated” value in assay [3] amounted to 0.917. In addition, the “pronephric angle neck segment” value in assay [4] stood at 1.03 ± 0.03.

As for `CC(C)CC(N(C)C)C1(c2ccc(Cl)cc2)CCC1` (stereo not drawn) [Sibutramine hydrochloride], the glomerular separation in assay [1] came to 0.986 ± 0.37. In addition, the glomerular width in assay [2] was determined as 0.995 ± 0.021. Further, in assay [3], the “fraction of imaged embryos annotated” value stood at 0.417. In addition, in assay [4], the “pronephric angle neck segment” value turned out to be 1.08 ± 0.054.

`C[C@@H]1CN([C@H]2CC[C@](C#N)(c3ccc(F)cc3)CC2)CC[C@]1(C(=O)O)c1ccccc1` [Levocabastine hydrochloride] showed a glomerular separation in assay [1] of 1.19 ± 0.32. For the same compound, the glomerular width in assay [2] is 1.06 ± 0.034. The “fraction of imaged embryos annotated” value in assay [3] amounted to 0.917. The “pronephric angle neck segment” value in assay [4] came to 0.959 ± 0.011.
